# The supplement of paper PMC10849652
# About 7,900 targets were measured; listed, in parts, are those with a hit and a random draw of the rest. About 0.6% of all pairs of compound and target were hits. A number with no mark means an inactive call.
# Columns and labels:
# Experiment in all cases: log2 fold change, soluble protein after heating vs DMSO (PISA); higher = thermal stabilisation; K562 cells, 10 uM, 30 min; active = over 0.2 and 3.5 SD of the protein, either way, in both replicates (recomputed)
# erlotinib = compound: C#Cc1cccc(Nc2ncnc3cc(OCCOC)c(OCCOC)cc23)c1 [erlotinib]
# How it was run: (§1)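 Values are thermal stability changes relative to control samples and are taken from duplicates. They are stated as log2 fold changes. Before quantification by TMTpro 16plex LC-MS/MS with equalised channel sums, K562 cells at 2×10^6 cells/mL were treated with 10 μM compound for 30 min, heated in aliquots for 3 min across 48°C-58°C, pooled, extracted in PBS with 0.5% NP-40 at 4°C, and centrifuged at 21,000xg for 90 min to give the soluble supernatant.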
# [1] = compound: C/C(=N\NC(=O)C1=CC(=CC=C1)S(=O)(=O)N2CCOCC2)/C3=C(C=CC(=C3)Cl)O
# How it was run: as §1
# [2] = compound: C1=CC(=C(C=C1Cl)C2=NC3=NC=CN=C3C(=N2)NC4=CC=NC=C4)F
# How it was run: as §1
# [3] = compound: C1=CC(=CC=C1C2=NC3=C(N2)C=C(C=C3)C(=O)N)OC4=CC=C(C=C4)Cl
# How it was run: as §1
# [4] = compound: C1=CC2=C(C=CC(=C2)/C=C\3/C(=O)NC(=NCC4=CC=CS4)S3)N=C1
# How it was run: as §1
# [5] = compound: C1=CC2=NC=CN=C2C=C1/C=C/3\C(=O)NC(=O)S3
# How it was run: as §1
# [6] = compound: C1=CC=C(C=C1)C2=NC(=C(N2)C3=CC=NC=C3)C4=CC(=C(C=C4)Cl)O
# How it was run: as §1
# [7] = compound: C1=CC=C2C(=C1)C3=NNC4=CC=CC(=C43)C2=O
# How it was run: as §1
# [8] = compound: C1CCN(C1)C(=O)NC2=CC=CC(=C2)NC3=NC=C(C(=N3)NCCC4=CN=CN4)Br
# How it was run: as §1
# [9] = compound: C1CN(CCC1(CC2=CC=C(C=C2)Cl)N)C3=NC=NC4=C3C=CN4
# How it was run: as §1
# IRAK-1-4 Inhibitor I = compound: C1COCCN1CCN2C3=CC=CC=C3N=C2NC(=O)C4=CC(=CC=C4)[N+](=O)[O-] [IRAK-1-4 Inhibitor I]
# How it was run: as §1
# ibrutinib = compound: C=CC(=O)N1CCC[C@@H](n2nc(-c3ccc(Oc4ccccc4)cc3)c3c(N)ncnc32)C1 [ibrutinib]
# How it was run: as §1
# [10] = compound: CC(=O)c1cnc2ccc(-c3cc(Cl)c(O)c(Cl)c3)nc2c1N[C@H]1CC[C@H](CN(C)C)CC1
# How it was run: as §1
# ralimetinib = compound: CC(C)(C)Cn1c(N)nc2ccc(-c3[nH]c(C(C)(C)C)nc3-c3ccc(F)cc3)nc21 [ralimetinib]
# How it was run: as §1
# [11] = compound: CC(C)(O)CC(=O)NCCn1ccc2ncnc(Nc3ccc(Oc4cccc(C(F)(F)F)c4)c(Cl)c3)c21
# How it was run: as §1
# [12] = compound: CC(C)C1=C2N=C(C=C(N2N=C1)NCC3=CC=CC=C3)NCCCCCCN
# How it was run: as §1
# [13] = compound: CC(C)C[C@@H](C=O)NC(=O)[C@H](CC(C)C)NC(=O)[C@H](CC(C)C)NC(=O)OCc1ccccc1
# How it was run: as §1
# pinometostat = compound: CC(C)N(C[C@H]1O[C@@H](n2cnc3c(N)ncnc32)[C@H](O)[C@@H]1O)[C@H]1C[C@@H](CCc2nc3cc(C(C)(C)C)ccc3[nH]2)C1 [pinometostat]
# How it was run: as §1
# [14] = compound: CC1=C(C(CC(=O)N1)C2=CC=C(C=C2)C(F)(F)F)C(=O)NC3=C(C=C4C(=C3)C=NN4)F
# How it was run: as §1
# [15] = compound: CC1=C(C2=C(C=C1)C(=O)C3=CC=CC=C3N2CCCN)C
# How it was run: as §1
# UniProt P06730, sequence (P06730 whole entry, looked up): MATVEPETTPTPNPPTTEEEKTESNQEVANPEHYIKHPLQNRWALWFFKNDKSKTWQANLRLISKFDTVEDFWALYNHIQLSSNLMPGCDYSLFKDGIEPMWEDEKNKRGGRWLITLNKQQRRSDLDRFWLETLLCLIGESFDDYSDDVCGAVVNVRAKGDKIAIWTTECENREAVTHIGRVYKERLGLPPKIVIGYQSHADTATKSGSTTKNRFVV
# UniProt P49366, sequence (P49366 whole entry, looked up): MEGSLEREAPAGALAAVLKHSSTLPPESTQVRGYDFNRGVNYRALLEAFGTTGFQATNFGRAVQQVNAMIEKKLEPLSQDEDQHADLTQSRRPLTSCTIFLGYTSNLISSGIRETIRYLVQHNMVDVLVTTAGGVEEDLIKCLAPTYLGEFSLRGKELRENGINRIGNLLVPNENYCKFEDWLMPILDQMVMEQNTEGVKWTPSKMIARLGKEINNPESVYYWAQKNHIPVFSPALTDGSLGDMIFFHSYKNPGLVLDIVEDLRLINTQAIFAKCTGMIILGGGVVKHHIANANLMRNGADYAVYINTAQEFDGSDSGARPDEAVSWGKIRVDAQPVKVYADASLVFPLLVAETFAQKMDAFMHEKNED
# UniProt Q14689, sequence (Q14689 whole entry, looked up): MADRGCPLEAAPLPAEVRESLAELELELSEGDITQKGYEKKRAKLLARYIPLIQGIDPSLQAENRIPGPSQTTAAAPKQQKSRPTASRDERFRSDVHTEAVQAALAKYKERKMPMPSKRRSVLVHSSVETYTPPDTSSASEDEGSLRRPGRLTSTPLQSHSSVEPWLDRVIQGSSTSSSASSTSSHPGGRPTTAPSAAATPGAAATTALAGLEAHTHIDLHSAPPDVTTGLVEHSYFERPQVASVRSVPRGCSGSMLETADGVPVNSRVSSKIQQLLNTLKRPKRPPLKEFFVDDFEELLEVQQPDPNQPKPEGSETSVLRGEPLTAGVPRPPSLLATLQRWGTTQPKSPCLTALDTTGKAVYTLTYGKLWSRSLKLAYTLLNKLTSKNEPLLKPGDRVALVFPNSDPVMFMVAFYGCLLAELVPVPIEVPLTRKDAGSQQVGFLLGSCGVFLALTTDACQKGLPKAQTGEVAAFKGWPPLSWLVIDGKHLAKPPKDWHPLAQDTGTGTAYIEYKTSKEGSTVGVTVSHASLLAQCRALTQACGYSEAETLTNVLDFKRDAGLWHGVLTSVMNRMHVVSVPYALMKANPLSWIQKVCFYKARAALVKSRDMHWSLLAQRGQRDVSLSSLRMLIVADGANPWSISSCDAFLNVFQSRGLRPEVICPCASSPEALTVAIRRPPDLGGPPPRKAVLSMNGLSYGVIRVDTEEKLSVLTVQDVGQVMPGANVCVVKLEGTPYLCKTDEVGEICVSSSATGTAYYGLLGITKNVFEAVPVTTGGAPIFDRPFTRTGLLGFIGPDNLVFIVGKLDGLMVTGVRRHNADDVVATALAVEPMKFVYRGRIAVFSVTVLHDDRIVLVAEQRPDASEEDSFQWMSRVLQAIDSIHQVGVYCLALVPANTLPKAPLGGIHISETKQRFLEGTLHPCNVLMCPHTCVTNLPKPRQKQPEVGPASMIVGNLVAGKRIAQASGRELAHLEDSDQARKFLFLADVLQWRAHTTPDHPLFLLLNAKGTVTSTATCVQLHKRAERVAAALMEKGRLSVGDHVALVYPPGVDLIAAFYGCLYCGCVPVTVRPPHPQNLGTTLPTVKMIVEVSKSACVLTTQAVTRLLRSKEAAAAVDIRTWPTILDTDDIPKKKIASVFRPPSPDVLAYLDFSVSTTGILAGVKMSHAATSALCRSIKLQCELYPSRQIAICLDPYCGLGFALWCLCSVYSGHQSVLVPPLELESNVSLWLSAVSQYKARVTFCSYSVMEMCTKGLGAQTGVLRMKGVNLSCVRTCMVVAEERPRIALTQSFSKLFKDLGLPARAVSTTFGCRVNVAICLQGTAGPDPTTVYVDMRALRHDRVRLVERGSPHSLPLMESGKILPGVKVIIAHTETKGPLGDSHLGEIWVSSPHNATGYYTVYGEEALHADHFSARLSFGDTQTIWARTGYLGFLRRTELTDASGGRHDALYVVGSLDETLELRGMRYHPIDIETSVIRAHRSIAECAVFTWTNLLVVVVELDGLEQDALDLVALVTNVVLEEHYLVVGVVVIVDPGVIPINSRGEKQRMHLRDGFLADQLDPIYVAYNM
# UniProt Q7L576, sequence (Q7L576 whole entry, looked up): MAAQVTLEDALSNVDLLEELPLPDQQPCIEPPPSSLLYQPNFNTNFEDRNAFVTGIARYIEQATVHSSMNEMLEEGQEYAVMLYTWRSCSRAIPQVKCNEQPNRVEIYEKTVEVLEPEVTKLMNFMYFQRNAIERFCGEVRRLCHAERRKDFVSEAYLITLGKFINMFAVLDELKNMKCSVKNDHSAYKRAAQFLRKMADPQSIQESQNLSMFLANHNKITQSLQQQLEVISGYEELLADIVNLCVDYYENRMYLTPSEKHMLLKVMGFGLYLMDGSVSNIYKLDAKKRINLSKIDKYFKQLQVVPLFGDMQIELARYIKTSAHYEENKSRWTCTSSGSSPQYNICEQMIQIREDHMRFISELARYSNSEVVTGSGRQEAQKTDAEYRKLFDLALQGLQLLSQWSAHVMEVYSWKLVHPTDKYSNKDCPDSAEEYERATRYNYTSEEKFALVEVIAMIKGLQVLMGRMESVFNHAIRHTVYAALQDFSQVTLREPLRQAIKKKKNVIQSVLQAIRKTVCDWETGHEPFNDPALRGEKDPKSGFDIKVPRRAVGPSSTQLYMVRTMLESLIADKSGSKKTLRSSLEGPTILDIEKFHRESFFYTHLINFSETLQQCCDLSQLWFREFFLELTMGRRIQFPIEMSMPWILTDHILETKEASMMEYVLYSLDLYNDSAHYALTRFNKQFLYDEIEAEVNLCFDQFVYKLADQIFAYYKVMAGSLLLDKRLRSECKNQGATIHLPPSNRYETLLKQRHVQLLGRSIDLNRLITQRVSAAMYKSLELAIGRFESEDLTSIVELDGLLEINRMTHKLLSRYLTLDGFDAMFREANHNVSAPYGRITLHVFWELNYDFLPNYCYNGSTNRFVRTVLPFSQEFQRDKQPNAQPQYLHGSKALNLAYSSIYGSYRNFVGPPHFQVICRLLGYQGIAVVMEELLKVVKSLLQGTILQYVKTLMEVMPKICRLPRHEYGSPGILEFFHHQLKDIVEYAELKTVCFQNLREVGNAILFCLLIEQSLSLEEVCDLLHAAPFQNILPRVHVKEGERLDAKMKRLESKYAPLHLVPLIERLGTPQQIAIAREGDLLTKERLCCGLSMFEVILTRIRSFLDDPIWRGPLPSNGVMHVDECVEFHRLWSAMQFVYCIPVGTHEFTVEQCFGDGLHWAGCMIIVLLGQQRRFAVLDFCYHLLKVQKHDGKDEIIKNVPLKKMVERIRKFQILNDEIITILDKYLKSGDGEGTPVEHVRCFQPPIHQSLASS
# UniProt Q13409, sequence (Q13409 whole entry, looked up): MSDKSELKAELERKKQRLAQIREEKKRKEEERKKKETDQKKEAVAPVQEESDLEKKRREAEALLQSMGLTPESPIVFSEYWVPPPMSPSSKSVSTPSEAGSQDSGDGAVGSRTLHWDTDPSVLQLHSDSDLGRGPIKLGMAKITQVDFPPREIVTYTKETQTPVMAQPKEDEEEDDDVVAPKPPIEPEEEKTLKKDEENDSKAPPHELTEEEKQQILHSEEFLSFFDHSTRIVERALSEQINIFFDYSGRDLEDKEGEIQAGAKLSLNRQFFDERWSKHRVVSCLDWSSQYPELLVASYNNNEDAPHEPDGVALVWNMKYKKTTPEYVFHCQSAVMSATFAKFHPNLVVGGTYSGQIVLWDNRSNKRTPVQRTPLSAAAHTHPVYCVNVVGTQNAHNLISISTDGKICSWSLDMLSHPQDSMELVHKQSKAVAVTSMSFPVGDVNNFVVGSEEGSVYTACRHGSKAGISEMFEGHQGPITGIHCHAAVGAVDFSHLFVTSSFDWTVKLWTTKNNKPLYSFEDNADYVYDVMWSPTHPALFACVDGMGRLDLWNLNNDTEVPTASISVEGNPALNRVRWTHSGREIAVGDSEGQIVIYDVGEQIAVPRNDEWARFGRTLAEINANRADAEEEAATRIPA
# UniProt Q9BV94, sequence (Q9BV94 whole entry, looked up): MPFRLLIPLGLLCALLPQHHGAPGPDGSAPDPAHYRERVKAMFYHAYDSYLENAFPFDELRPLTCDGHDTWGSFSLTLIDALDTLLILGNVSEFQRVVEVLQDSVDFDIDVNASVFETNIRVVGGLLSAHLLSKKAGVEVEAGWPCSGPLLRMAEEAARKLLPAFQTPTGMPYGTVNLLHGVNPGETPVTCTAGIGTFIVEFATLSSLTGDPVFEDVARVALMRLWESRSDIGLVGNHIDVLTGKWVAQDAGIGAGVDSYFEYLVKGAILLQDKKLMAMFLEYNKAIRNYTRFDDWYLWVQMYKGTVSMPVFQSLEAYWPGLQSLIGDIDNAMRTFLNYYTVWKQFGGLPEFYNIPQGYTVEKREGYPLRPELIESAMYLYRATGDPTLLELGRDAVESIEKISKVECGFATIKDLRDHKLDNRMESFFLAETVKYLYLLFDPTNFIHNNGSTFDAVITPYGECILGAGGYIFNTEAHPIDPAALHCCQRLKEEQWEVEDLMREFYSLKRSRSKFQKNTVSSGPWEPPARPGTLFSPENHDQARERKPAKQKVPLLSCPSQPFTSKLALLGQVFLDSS
# UniProt Q9NXW2, sequence (Q9NXW2 whole entry, looked up): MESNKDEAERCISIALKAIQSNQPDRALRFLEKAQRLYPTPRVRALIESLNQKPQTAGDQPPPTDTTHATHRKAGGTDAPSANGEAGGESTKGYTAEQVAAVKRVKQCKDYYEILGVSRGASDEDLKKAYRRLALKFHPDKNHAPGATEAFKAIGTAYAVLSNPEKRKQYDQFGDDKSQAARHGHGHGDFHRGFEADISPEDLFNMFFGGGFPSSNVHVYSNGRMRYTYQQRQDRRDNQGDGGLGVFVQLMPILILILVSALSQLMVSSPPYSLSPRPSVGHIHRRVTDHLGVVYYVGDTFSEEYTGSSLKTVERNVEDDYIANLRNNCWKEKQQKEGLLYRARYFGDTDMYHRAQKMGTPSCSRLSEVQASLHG
Target,log2 fold change (erlotinib),log2 fold change [1],log2 fold change [2],log2 fold change [3],log2 fold change [4],log2 fold change [5],log2 fold change [6],log2 fold change [7],log2 fold change [8],log2 fold change [9],log2 fold change (IRAK-1-4 Inhibitor I),log2 fold change (ibrutinib),log2 fold change [10],log2 fold change (ralimetinib),log2 fold change [11],log2 fold change [12],log2 fold change [13],log2 fold change (pinometostat),log2 fold change [14],log2 fold change [15]
"FADS1, A0A0A0MR51",0.016,-0.11,-0.049,-0.134,0.09,0.05,0.231 (active),-0.008,-0.006,0.002,0.085,0.015,-0.07,0.017,0.355 (active),-0.044,0.05,0.027,-0.013,0.003
CTSA (UniProt P10619),-0.058,-0.065,0.001,-0.004,-0.053,0.018,0.04,0.003,0.021,0.051,-0.006,0.017,0.038,-0.027,0.027,-0.204,-0.017,0.014,0.014,-0.058
EDEM2 (UniProt Q9BV94),-0.025,0.023,-0.009,0.09,0.132,-0.318,0.012,0.081,-0.018,0.05,0.181,-0.014,-0.062,-0.138,-0.009,-0.071,0.065,-0.001,0.009,0.022
DIP2A (UniProt Q14689),-0.002,0.07,0.055,0.103,-0.145,0.076,0.037,0.043,0.03,0.053,-0.036,0.053,-0.06,0.102,0.003,-0.023,0.118,0.064,0.084,0.018
CYFIP1 (UniProt Q7L576),-0.016,0.066,0.07,0.018,0.002,0.026,0.003,-0.016,0.005,0.059,-0.001,-0.019,-0.07,-0.013,-0.056,-0.042,-0.013,0.001,0.009,0.026
DIAPH1 (UniProt O60610),0.072,0.058,-0.109,-0.037,0.031,0.04,0.067,0.006,-0.072,-0.235,-0.128,-0.061,0.072,0.168,0,-0.373 (active),0.07,0.213,-0.017,-0.08
DNAJB12 (UniProt Q9NXW2),-0.039,-0.001,0.003,0.102,0.004,0.032,0.006,-0.064,0.044,0.033,-0.026,0.004,-0.013,-0.767 (active),-0.032,-0.012,0.076,0.021,0.05,0.022
DHCR7 (UniProt Q9UBM7),0.113,0.041,-0.095,-0.056,0.071,0.022,0.038,-0.003,-0.037,0.623 (active),-0.045,-0.091,-0.085,0.056,0.067,-0.021,0.011,0.199,0.037,0.15
CUEDC2 (UniProt Q9H467),0.016,-0.023,0.047,0.023,-0.021,0.117,-0.074,0.008,-0.071,-0.006,0.035,-0.011,0.003,-0.026,-0.056,-0.003,0.198,-0.001,-0.015,-0.159
CTSC (UniProt P53634),-0.002,0.016,0.022,-0.031,0.014,0.004,0.028,0.009,-0.02,0.138,0.008,0.011,-0.003,-0.034,0.016,-0.061,0.015,-0.031,-0.018,-0.038
DYNC1I2 isoform 5 (UniProt Q13409),-0.009,-0.016,-0.033,0.003,0.025,-0.006,0.057,0.016,0.007,0.018,0.022,0.016,0.022,0.013,-0.003,0.041,0.062,-0.019,-0.015,-0.032
DHPS (UniProt P49366),0,-0.01,0.088,-0.002,-0.034,0.033,0.024,-0.004,-0.007,0.021,0.011,-0.004,0.02,-0.04,-0.043,0.047,-0.012,-0.095,0.008,-0.027
EXOC8 (UniProt Q8IYI6),0.048,0.144,-0.042,-0.056,0.05,0.017,-0.012,0.001,-0.053,-0.054,-0.094,-0.001,0.014,0.049,-0.128,-0.317 (active),-0.032,0.051,0.026,-0.002
EIF4E isoform 2 (UniProt P06730),0.084,-0.035,0.056,-0.073,0.01,0.168,0.074,0.152,0.181,0.146,0.066,0.089,0.308,-0.071,-0.016,0.114,0.012,-0.057,-0.024,0.027
DMXL1 (UniProt Q9Y485),0.059,0.071,-0.006,0.006,0.068,-0.001,0.024,-0.02,0.019,0.034,-0.005,0.002,-0.035,0.028,-0.085,-0.231,0.019,0.042,-0.005,0.069
EHBP1L1 (UniProt Q8N3D4),-0.005,0.088,0.06,-0.005,0.057,0.026,-0.013,-0.03,-0.1,-0.116,-0.044,-0.054,-0.077,0.083,-0.001,-0.034,0.05,0.086,-0.049,0.028
